Reference: PubChem BioAssay AID1508622 (National Center for Advancing Translational Sciences (NCATS), 2021)
The source made the active and inactive calls. Calls come from the whole dose curve; as a rule, active = well fitted activation curve with a large enough effect; inconclusive = small, poorly fitted or top-dose-only effect; inactive = no such curve, though single readings can be large or run the other way.

Test: Confirmatory qHTS for Identification of Small Molecule Activators of Huntingtin-Antisense Promoter Activity
Settings: HEK293 HTT-AS promoter firefly luciferase reporter, 24 h; series mostly up to 57.5 µM
Summary of the method: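 HEK293 luciferase reporter cells, 2,500/well, cultured 24 h, then exposed to compounds at up to 57.5 uM final for 24 h at 37C. Firefly luciferase luminescence read; normalized to vehicle (0%) and zero RLU (-100%).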

Potency, inactive:
COc1ccc(N2CCN(C(CNC(=O)C(=O)NCc3ccc(C)cc3)c3cccnc3)CC2)cc1 (stereo not drawn), Cc1ccc(CNS(=O)(=O)c2ccc(N3CCCCS3(=O)=O)cc2)cc1, CSc1ncc(Cl)c(C(=O)Nc2ccc(S(=O)(=O)N3CCC(C)CC3)cc2)n1, Cc1ccc(N2CCN(C(=O)c3nn(C)c4c3CS(=O)(=O)c3ccccc3-4)CC2)c(C)c1, COc1ccc(CNC(=O)c2oc3c(c2C)-c2nn(Cc4ccccc4Cl)cc2CC3)cc1, CCc1cccc2sc(N3CCN(C(=O)c4cc5ccccc5cc4OC)CC3)nc12, COc1ccc(CCNC(=O)c2ccc3c(c2)CCN3S(=O)(=O)c2ccc(Cl)cc2)cc1, Cc1ccc(NC(=O)c2c(NC(=O)C(F)(F)F)sc3c2CCCCC3)cc1, COc1ccccc1C(=O)Nc1nnc(SCc2cc(=O)c3ccccc3[nH]2)s1, CCc1nnc2n1N(C(C)=O)C(c1ccc(C(C)(C)C)cc1)=C(C(C)=O)S2, COc1ccc2sc(N(Cc3cccnc3)C(=O)c3ccc4c(c3)OCCO4)nc2c1, CCOc1ccc(-n2c(/C=C/c3cccc(F)c3)nc3cc(OC)c(OC)cc3c2=O)cc1, CSc1cccc(NC(=O)C2CCN(C(=O)c3cnn(-c4ccccc4)c3-n3cccc3)CC2)c1, CCCOCc1cc(CN2CCN(c3cccc(Cl)c3)CC2)c(O)c2ncccc12, O=C(c1cccs1)N(Cc1cccnc1)c1nc2ccc(F)cc2s1, Cc1ccc(CCNC(=O)c2cc3c(s2)-c2ccccc2OC3)cc1, Cc1c(Cl)ccc2sc(N3CCN(C(=O)CCS(=O)(=O)c4ccc(F)cc4)CC3)nc12, CCS(=O)(=O)c1ccc(C(=O)N2CCN(c3nc4c(OC)ccc(C)c4s3)CC2)cc1, CCN(c1ncnc2c1cnn2-c1cc(Cl)ccc1C)C1CCCCC1, Cc1cc(NC(=O)CCc2nc3cccnc3n2-c2ccccc2)ccc1Br, COc1ccccc1C(=O)N1c2ccccc2C(C)(c2ccc(Cl)cc2)CC1(C)C (stereo not drawn), CCCN(c1ccccc1CC)S(=O)(=O)c1ccc2c(c1)CC(C)N2C(=O)C1CC1 (stereo not drawn), Cc1cccc(-c2nc(CSCC(=O)N3CCN(c4ccccc4)CC3)c(C)o2)c1, CCn1c(CN2CCCCC2)nc2cc(NC(=O)c3ccc([N+](=O)[O-])cc3)ccc21, CCOC(=O)c1cc(-c2ccccc2)n(-c2cccc(C(=O)Nc3cccc(F)c3)c2)c1C, CC[C@@H]1C(=O)N(C)c2cnc(Nc3ccc(C(=O)NC4CCC(N5CCN(CC6CC6)CC5)CC4)cc3OC)nc2N1C(C)C (stereo partly drawn), O=C(Nc1ccc(F)cc1F)N1CCN(c2ccc(Cl)c(Cl)c2)CC1, Cc1cc(Cl)ccc1OCC(=O)N1CCC(c2nc3ccccc3s2)CC1, COc1ccc(S(=O)(=O)N2CCC(C(=O)Nc3ccc(Oc4ccccc4)cc3)CC2)cc1OC, CC(C)C1C(=O)Nc2ccc(S(=O)(=O)NCc3ccc(Cl)cc3)cc21 (stereo not drawn), COc1ccc(NC(=O)c2ccc(-c3nc(CSc4ccccc4)c(C)o3)cc2)cc1OC, Cc1ccc(C2=CC(c3ccc(Cl)cc3)n3nc(-c4ccc(C)cc4)nc3N2)cc1 (stereo not drawn), CCc1ccc(CNC(=O)c2cccc(-n3c(C)nc4cccnc43)c2)cc1, Cn1cc(CNCC2CCN(c3ncc(C(=O)NO)cn3)CC2)c2ccccc21, CCOc1ccc(NC(=O)c2c(Nc3ccccc3C)sc(C(=O)c3ccccc3)c2N)cc1, Cc1nc2cccnc2n1-c1cccc(C(=O)NCc2ccc(OC(C)C)cc2)c1, Cc1ccc(S(=O)(=O)n2nc(-c3ccccc3)nc2NCc2ccccc2Cl)cc1, COc1cc(CNC(=O)c2ccc3nc(Cc4ccccc4)oc3c2)cc(OC)c1OC
